# Source: PubChem BioAssay (National Center for Advancing Translational Sciences (NCATS))
# In the library only some 2.4% were active in any assay of this set; here they are far more common.
# D2 ag-1: agonists of human D2 dopamine receptor (beta-arrestin); actives 0.084% (n = 360,000); DiscoveRx PathHunter D2 beta-arrestin, luminescence, 90 min; 100% = 57 uM dopamine signal; P14416; AID 624465; activation, % (no concentration beside the values); in the data active = activation above about 40%; inconclusive = between about 15% and that limit
# Target sequence (P14416 whole entry, looked up): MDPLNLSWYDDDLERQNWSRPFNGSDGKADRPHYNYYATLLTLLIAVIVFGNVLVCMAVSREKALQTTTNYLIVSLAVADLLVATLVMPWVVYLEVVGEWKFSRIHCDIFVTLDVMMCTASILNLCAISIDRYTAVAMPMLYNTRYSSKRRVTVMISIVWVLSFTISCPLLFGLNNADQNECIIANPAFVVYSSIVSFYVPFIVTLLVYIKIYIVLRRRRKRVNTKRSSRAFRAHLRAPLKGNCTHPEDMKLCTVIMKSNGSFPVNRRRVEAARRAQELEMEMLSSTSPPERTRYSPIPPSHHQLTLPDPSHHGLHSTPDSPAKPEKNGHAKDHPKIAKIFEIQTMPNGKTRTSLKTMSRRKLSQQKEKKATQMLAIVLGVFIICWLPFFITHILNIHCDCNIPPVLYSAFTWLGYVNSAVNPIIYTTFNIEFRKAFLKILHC
#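 DiscoveRx PathHunter D2 beta-arrestin cells (2,100/well) attached overnight, then compound-stimulated 90 min at 37 C in HBSS/10 mM HEPES/0.1% Tween-20 buffer; beta-galactosidase complementation read by luminescence after 1 h at ambient temperature. Dopamine 57 uM final (EC100) as control.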
# D2 antagonist: antagonizes the human D2 dopamine receptor; inhibition, % at 10 µM; AID 485344; actives 2% (n = 340,000); HEK293 TREx D2 cells, calcium flux, dopamine EC80; P14416; in the data active = inhibition above about 30%; inactive = below that, where a call was filed; also: 0% is about no effect
#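 Calcium flux kinetic readout in an inducible HEK293 TREx D2 line plated overnight at 30 C. After 180 s compound exposure, an EC80 dopamine challenge follows with another 180 s kinetic read to detect antagonism.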
# D2 PAM-1: D2 dopamine receptor (human) potentiation; actives 0.34% (n = 340,000); HEK293 T-REx D2, calcium flux, EC20 dopamine potentiation; P14416; potentiation, % at 10 µM;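 active = potentiation over 3 SD above the plate norm, cut at about 30% in these data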; also: 0% is about no effect
#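 Tetracycline-induced Hek293 Trex D2 cells, force-coupled to calcium, loaded with no-wash calcium dye. Compound added with 180 s kinetic read for agonism, then EC20 dopamine and a further 180 s read for potentiation.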
# D2 PAM-2: positive allosteric modulators of human D2 dopamine receptor; potentiation, % (test concentration not listed); actives 0.23% (n = 360,000); AID 624464; P14416; DiscoveRx D2 beta-arrestin cells, luminescence, 90 min; 100% = 57 uM dopamine signal; in the data active = potentiation above about 50%; inconclusive = mostly about 30% to 49%
#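 PathHunter D2 cells, attached overnight at 37 deg C, received compound in DMSO plus dopamine at EC20 (50 nM final) for 90 min at 37 deg C. Beta-arrestin recruitment was read as luminescence after 1 h with detection reagent at ambient temperature.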
# D2 ag-2: agonists of human D2 dopamine receptor | actives 0.53% (n = 340,000) | HEK293 T-REx D2 cells, calcium flux agonist mode | P14416 | activation, % at 2 µM | AID 485358;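 active = activation over 3 SD above normal in the single-dose calcium agonist read, cut at about 30% in these data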; also: 0% is about no effect
#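 Calcium-flux readout, 1 cycle/sec over 180 s following compound pin transfer, in inducible HEK293 Trex D2 cells (force-coupled); dopamine controls included. Positive calcium responses during this window marked compounds as potential agonists.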
# Numbers without * were called inactive; ? = inconclusive; · = no result given; ! = not confirmed by another sample.
SMILES,D2 ag-1,D2 antagonist,D2 PAM-1,D2 PAM-2,D2 ag-2
Oc1ccc(C2CNCCc3c2cc(O)c(O)c3Cl)cc1 (stereo not drawn),?,-2.9,8.5,58.3*!,0.1
CN1CCN(c2nc(-c3cccs3)cc(C(F)(F)F)n2)CC1,-1.0,31.8*,-15.5,-22.5,-0.7
CC(C)(C)c1ccc2c(c1)OCC(C(=O)O)O2 (stereo not drawn),-4.0,·,112.9*,2.2,·
OC(COc1ccccc1CNCc1cccnc1)CN1CCc2ccccc2C1 (stereo not drawn),-2.9,-12.0,-0.9,-9.3,0.0
CCOc1ccc(Br)cc1S(=O)(=O)N1CCCC1,-0.4,53.6*,0.2,-2.9,-0.3
Cc1ccccc1OCCn1cc(C=O)c2ccccc21,0.5,-0.3,13.8,-4.0,-1.1
C=CCOc1c(Br)cc(/C=C(\C#N)C(N)=O)cc1OC,0.0,-2.3,-4.0,-3.0,0.7
CCCCn1c(CNC(=O)C23CC4CC(CC(C4)C2)C3)nnc1SCC(=O)Nc1nnc(C)s1,-3.4,6.2,-4.2,-3.9,-0.4
Cc1ccc(CNc2ccc(O)cc2)cc1,?,-6.2,·,69.8*,1.1
Cc1ccc(OCC(=O)Nc2ccc(Cl)c(-c3nc4ncccc4o3)c2)cc1C,·,·,-6.0,·,0.2
CCn1cc2nc(SCc3ccccc3F)n(Cc3ccc(C)cc3)c(=O)c2n1,·,·,-0.3,·,0.3
CC(=O)Nc1ccc(Oc2ccc(-c3noc(C)n3)cc2)cc1,0.7,16.3,-13.8,4.5,0.3
Cc1nc2ccc(-c3nc4ccccc4o3)cc2[nH]1,-1.0,-9.9,-2.0,-0.5,0.6
CC1Cc2cc(S(=O)(=O)NCc3ccc(Cl)cc3)ccc2N1C(=O)C1CCC1 (stereo not drawn),·,·,3.8,·,-1.1
N/C(Cc1ccc([N+](=O)[O-])cc1)=N\OC(=O)c1ccc2ccccc2c1,?,-4.6,-2.5,143.0*,0.7
COc1ccc(CNC(=O)CCn2nc(C)c3c(C)n(-c4ccccc4)nc3c2=O)cc1OC,·,·,8.3,·,-0.1
C=CCn1c(C)cc(C(=O)COC(=O)/C=C/c2cccc(OC)c2)c1C,-0.8,42.0*,4.8,1.3,-2.0
Cn1c(=O)c2ccccc2n(Cc2ccccc2Cl)c1=O,0.6,34.4*,6.7,2.3,-1.5
COC(=O)N1CCCc2cc(S(=O)(=O)N3CCN(c4ccccc4)CC3)ccc21,·,·,20.4,·,0.5
CCNC(=O)C1(C)CCN(C(=O)c2ccc3c(c2)OCO3)C1 (stereo not drawn),-4.7,·,·,0.4,·
CCCCCCc1cc2cc(-c3nnc(-c4ccccc4O)o3)c(=O)oc2cc1O,5.9,19.5,-6.1,2.0,39.0*
COc1cc(C(=O)N/N=C(\C)Cc2ccccc2)cc(OC)c1OC,1.2,·,·,-6.5,·
O=C(CC12CC3CC(CC(Br)(C3)C1)C2)NC1CCCC1,-0.5,33.7*,6.6,-3.0,1.5
CCOc1ccc(NC(=O)CN(C)Cc2ccc3c(c2)OCO3)cc1S(=O)(=O)N1CCCC1,6.4,58.2*,-22.3,-1.2,0.1
Cc1cccc(C(=O)Nc2ccc(N3CCC(N4CCCCC4)CC3)c(C(=O)O)c2)c1,·,·,-1.3,·,0.3
SMILES,D2 ag-1,D2 antagonist,D2 PAM-1,D2 PAM-2,D2 ag-2
COC(=O)CNC(=O)CSc1nc2c(sc(=S)n2-c2ccccc2)c(=O)[nH]1,3.5,44.0*,-15.3,-5.2,1.5
CCN1CCN(CCNC(=O)c2ccc3c(c2)N(Cc2cccc(Cl)c2)C(=O)c2ccccc2S3=O)CC1 (stereo not drawn),-8.9,40.3*,-1.2,-38.1,0.1
C#CCOCCOCCOCCNc1nc(N2CCN(C(=O)[C@H](C)n3cc(CCCN=C(N)N)nn3)CC2)nc(N2CCN(C(=O)[C@H](CCCCN)n3cc(CCCC)nn3)CC2)n1,·,31.0*,-2.4,·,0.2
COc1ccc(-n2nc(C(=O)NCC(=O)N3CCCC(C)C3)c3ccccc3c2=O)cc1Cl (stereo not drawn),4.6,-17.6,31.5*,2.4,-0.1
Cn1c(=O)c(=O)n(C)c2cc([N+](=O)[O-])c([N+](=O)[O-])cc21,?,14.4,6.7,54.0*,1.6
Cc1c(C)n(C(=O)CN2CCN(c3ccccc3)CC2)c2ccccc12,-4.5,-6.8,18.7,-8.6,0.7
COc1ccc(CCNC(=O)c2cc3sc(Cl)cc3n2C)cc1OC,-0.9,63.0*,-6.6,-3.2,-1.4
C=CC(C)(C)c1[nH]cnc1/C=C1\NC(=O)C(C(C)C)NC1=O (stereo not drawn),1.1,76.1*,6.2,1.0,1.1
COc1ccc(S(=O)(=O)NCC(c2ccc(N(C)C)cc2)N2CCCC2)cc1F (stereo not drawn),·,·,-7.1,·,·
COc1cccc(OCC(=O)O)c1,-0.3,3.3,39.5*,2.7,0.2
CCOc1ccc(CCNC(=O)CSc2nnnn2-c2ccccc2)cc1OCC,·,·,4.7,·,-1.2
O=S(=O)(c1ccc(SCCOc2cccc(Br)c2)nc1)N1CCCC1,-2.0,42.3*,-2.7,-29.1,0.2
COC(=O)c1ccc2nc(-c3ccc(OC)c(OC)c3)c(CC3CCCCC3)n2c1,-1.8,·,·,0.4,·
Cc1ccccc1NC(=O)c1ccc(Cn2cc([N+](=O)[O-])cn2)o1,-6.1,32.1*,-1.7,0.0,-0.5
O=C(NCC(c1cccs1)N1CCOCC1)c1ccccc1NS(=O)(=O)c1cc([N+](=O)[O-])ccc1Cl (stereo not drawn),-1.6,33.0*,12.0,-8.5,-0.8
CCN(CC)S(=O)(=O)c1ccc(N2CCc3ccccc3C2)nc1,-8.8,-4.9,34.4*,-15.5,-1.6
CC(C)C(=O)N1CCC1(C)C(=O)Nc1ccc(-n2cccc2)cc1 (stereo not drawn),-1.2,·,·,-6.6,·
Nc1ccc(-c2nc3ccc(-c4nc5ccccc5o4)cc3[nH]2)cc1,3.1,-21.3,1.9,64.6*,-0.2
CSc1nc(N)n2nccc2n1,-2.3,·,·,-5.4,·
N/C(Cc1ccc(Cl)c(Cl)c1)=N\OC(=O)c1ccc(Br)o1,?,1.5,-10.7,60.1*,1.0
CCc1ccc(-c2nc(SCC(=O)NCC3CCCO3)c(-c3ccc(C)cc3)[nH]2)cc1 (stereo not drawn),·,·,-21.9,·,-0.6
Cc1ccc(S(=O)(=O)NC(=O)NCCCCNC(=O)NS(=O)(=O)c2ccc(C)cc2)cc1,-0.3,-2.8,11.0,-2.1,-0.5
COc1ccc(S(=O)(=O)NCc2cccnc2)cc1,-4.7,7.9,-7.1,-3.2,-0.6
O=C(c1ccc(N2C(=O)CCC2=O)cc1)N1CCOCC1,-1.4,53.1*,-3.7,1.7,0.4
Cc1c(NS(=O)(=O)c2cccc(C(=O)N3CCCC3)c2)c(=O)n(-c2ccccc2)n1C,2.2,·,·,-21.5,·
COc1ccc(CCNC(=O)C(NS(=O)(=O)c2ccc3c(c2)CCN3C(C)=O)C(C)C)cc1OC (stereo not drawn),·,4.7,31.7*,·,-0.3
